Hits are enriched below; roughly 2.9% of the tested compounds scored in any of these assays.
S1P4 antag: human S1P4 receptor antagonism; actives 0.26% (n = 220,000); S1P4-expressing cells, antagonist mode, reporter read-out; O95977; inhibition, % at 4.98 µM; in the data active = inhibition above about 29%
S1P3 antag: blocks the human S1P3 receptor. Q99500. CHO S1P3 NFAT-BLA reporter, FRET fluorescence, antagonist mode. inhibition, % at 4.98 µM. actives 0.27% (n = 170,000);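 active = inhibition above the plate cutoff, the mean inhibition of test wells on that plate plus 3 SD, cut at about 28% in these data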;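 note: cells challenged with S1P at its EC80 of 0.8 µM; blue over green emission ratio from cleaved BLA substrate after 4 h stimulation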
Target sequence (Q99500 whole entry, looked up): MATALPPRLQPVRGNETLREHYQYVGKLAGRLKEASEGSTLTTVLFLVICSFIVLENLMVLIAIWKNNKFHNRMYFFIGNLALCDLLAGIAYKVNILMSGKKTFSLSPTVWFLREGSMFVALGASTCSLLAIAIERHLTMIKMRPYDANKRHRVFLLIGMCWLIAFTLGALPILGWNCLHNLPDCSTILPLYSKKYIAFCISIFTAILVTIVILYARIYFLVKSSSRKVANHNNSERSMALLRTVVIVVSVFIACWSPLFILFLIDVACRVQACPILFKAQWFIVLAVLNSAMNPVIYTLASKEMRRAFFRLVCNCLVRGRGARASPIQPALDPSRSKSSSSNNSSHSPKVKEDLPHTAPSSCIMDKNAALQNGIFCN
HSF1 inhib: HSF1 inhibition; NIH3T3-HGL HSE-luciferase, MG132-induced, luminescence 8 h; active compounds read low; activity change, negative = inhibition, % at 7.5 µM (by protocol); actives 0.77% (n = 300,000); AID 2098;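 active = more than half of replicate wells show activity change below -50%, luminescence cut by over half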;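 note: luciferase reports HSF-1 transcriptional activity via heat shock element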
Hsp70 act: switches on Hsp70 transcription; HeLa Hsp70 promoter luciferase reporter, luminescence; scaled: vehicle 0, proteasome-inhibitor control 100%; activation, % at 10 µM; actives 0.04% (n = 200,000);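 active = activation above the mean across all tested compounds plus 3 SD, cutoff set per campaign, cut at about 5.5% in these data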
S1P4 agonist: agonists of human S1P4 receptor | O95977 | activation, % at 4.98 µM | actives 0.35% (n = 220,000) | S1P4-expressing cell line, agonist reporter assay; in the data active = activation above about 11%
HSF1 activator: increases HSF-1 driven luciferase reporter signal. NIH3T3-HGL HSF-1 luciferase reporter, MG132, 8 h; 100% = twice DMSO control signal. activation, % at 9 µM. actives 1.7% (n = 300,000);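 active = mean replicate activation of at least 50% with a set share of replicates each reaching 50%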
Of the large screens only hits and unclear results are named; the others gave an inactive call.

CCN(C(=O)CN1C(=O)NC2(CCc3ccccc32)C1=O)C1CCCCC1 (stereo unspecified)	none (no result: S1P4 antag, S1P3 antag, Hsp70 act, S1P4 agonist)
Cc1cccc(NC(=O)c2ccccc2O)c1C	HSF1 activator 123.9 (no result: S1P3 antag)
CN(C)S(=O)(=O)c1cccc(NC(=O)CSc2nnnn2-c2ccccc2)c1	none (no result: Hsp70 act)
CC(C)(C)NC(=O)NC(=O)CN1CCN(S(=O)(=O)c2ccc3c(c2)OCCO3)CC1	none (no result: Hsp70 act)
COc1ccc(OCC(=O)Nc2ccc3c(c2)nc(CCN2CCN(C)CC2)n3C)cc1	HSF1 activator 52.6 (no result: S1P4 antag, S1P3 antag, Hsp70 act, S1P4 agonist)
Cc1ccc(/C(N)=N/OC(=O)CSc2ccccc2)cc1	HSF1 activator 61.8
CCOC(=O)c1cc([N+](=O)[O-])sc1N	none
COc1ccc(NC(=O)CN(C)S(=O)(=O)c2ccc(Br)s2)cc1OC	HSF1 activator 55.1 (no result: S1P4 antag, S1P3 antag, Hsp70 act, S1P4 agonist)
O=C(NC1CCC(O)CC1)c1cccnc1Sc1ccccc1Cl (stereo unspecified)	none (no result: S1P4 antag, S1P3 antag, Hsp70 act, S1P4 agonist)
C(=C\c1ccco1)/C1=NN(c2ccccc2)C(c2ccco2)C1 (stereo unspecified)	HSF1 activator 78
O=C(NCCCN1CCOCC1)/C(=C/c1ccc(F)cc1)NC(=O)c1ccccc1	none
COc1ccc(NC(=O)CCc2nnc3ccc(N4CCC(C)CC4)nn23)cc1OC	HSF1 inhib -71.3 (no result: S1P4 antag, S1P3 antag, Hsp70 act, S1P4 agonist)
CC(C)c1ccc2c(c1)[C@H]1OCC[C@H]1[C@@H](c1cccs1)N2	HSF1 activator 122.0
CC1=C(C(=O)Nc2ccc(C)cc2)C(c2ccc(C)o2)C2=C(CC(C)(C)CC2=O)N1 (stereo unspecified)	HSF1 inhib -62.2
COCCn1c(=O)[nH]c2cc(C(=O)N3CCN(c4cccc(Cl)c4)CC3)ccc2c1=O	HSF1 activator 53 (no result: S1P4 antag, S1P3 antag, Hsp70 act, S1P4 agonist)
CN(C)c1cccc(C(=O)OCC(=O)N(C)c2ccccc2)c1	none (no result: S1P4 antag, S1P3 antag, Hsp70 act, S1P4 agonist)
O=[N+]([O-])c1ccc(S(=O)(=O)N2CCSC2c2ccco2)cc1 (stereo unspecified)	HSF1 activator 50.6 (no result: Hsp70 act)
O=C(Nc1ccccc1NC(=O)c1ccco1)c1ccco1	S1P3 antag 68.9
CC1=NN(c2ccc(C)cc2C)C(=O)C1C(c1ccccc1)C1C(=O)N(c2ccc(C)cc2C)N=C1C (stereo unspecified)	HSF1 activator 63.9 (no result: S1P3 antag)
CCC(=O)Nc1ccc(NC(=O)c2ccco2)c(OC)c1	none
CCNS(=O)(=O)c1ccc(CCC(=O)NCc2ccc3c(c2)OCO3)cc1	HSF1 activator 54 (no result: S1P4 antag, S1P3 antag, Hsp70 act, S1P4 agonist)
O=C(c1cccc(S(=O)(=O)N2CCN(c3ccccc3)CC2)c1)N1CCN(c2ccccc2O)CC1	none (no result: S1P4 antag, S1P3 antag, Hsp70 act, S1P4 agonist)
CCCN(CC1CC1)C(=S)NC(=O)C1CC1	none
Cc1ccccc1NC(=O)CSc1n[nH]c(-c2ccccn2)n1	none (no result: S1P4 antag, S1P3 antag, Hsp70 act, S1P4 agonist)
COc1ccccc1N1CC(C)C(=O)NC1=S (stereo unspecified)	HSF1 inhib -56
N#CCCCC#Cc1ccc2c(c1)COc1c3ccccc3nn1-2	HSF1 inhib -64.4 (no result: S1P4 antag, S1P3 antag, Hsp70 act, S1P4 agonist)
CC1(C)CC(NC(=O)CCc2nnc(CCCCc3ccccc3)o2)CCO1 (stereo unspecified)	none
COC(=O)CN1C(=O)Nc2ccc(C)cc2C1c1ccccc1 (stereo unspecified)	HSF1 inhib -70
CCCn1c(SCC(=O)NCc2ccccc2Cl)n[nH]c1=O	none
O=C1c2cccc3cccc(c23)C(=O)N1CCc1ccccc1	HSF1 activator 59
CC(C)Oc1cccc(C(=O)NC(=S)Nc2ccccc2)c1	HSF1 inhib -61
Cc1ccnc(NC(=O)CNC(=O)c2sc3ccccc3c2Cl)c1	none (no result: S1P4 antag, S1P3 antag, Hsp70 act, S1P4 agonist)
CC(C)CC(=O)/C=C/n1c(=S)oc2ccccc21	none
Nc1nc(Br)c2c(F)cccc2c1-c1ccc(Cl)cc1	HSF1 activator 149 (no result: S1P3 antag)
Cc1cccc(CSc2[nH]c(=O)ncc2C)c1	none (no result: S1P4 antag, S1P3 antag, Hsp70 act, S1P4 agonist)
COc1ccc(-n2c(=S)[nH]c3cc(C(=O)NC4CCCCC4)ccc3c2=O)c(OC)c1	HSF1 activator 60
CCN(CC)C(=O)Oc1ccc(Br)cc1C(=O)Nc1ccc(F)cc1F	HSF1 activator 72 (no result: Hsp70 act)
CCCCN(C(=N)N1CCCCC1)c1nc(C)c([N+](=O)[O-])c(=O)[nH]1	none
O=C1CNC(=S)N1Cc1cccc(Cl)c1	none (no result: S1P4 antag, S1P3 antag, Hsp70 act, S1P4 agonist)
C/C(=N\N=C(/C)c1cccc(N)c1)c1cccc(N)c1	HSF1 activator 64.3 (no result: S1P4 antag, S1P3 antag, Hsp70 act, S1P4 agonist)
CC(Sc1nc2ccccc2c(=O)n1CC1CCCO1)C(=O)Nc1ccc(S(N)(=O)=O)cc1 (stereo unspecified)	HSF1 activator 56 (no result: S1P4 antag, S1P3 antag, Hsp70 act, S1P4 agonist)
O=C(c1ccc(NS(=O)(=O)c2cccc3cccnc23)cc1)N1CCOCC1	none
CN(C)c1ccc(/C=C(\C#N)c2ccccn2)cc1	none
CCOC(=O)C1=NN(C(=O)c2ccc(C)cc2)C(O)(c2ccc(Cl)cc2)C1 (stereo unspecified)	HSF1 activator 166.5 (no result: S1P3 antag)

From PubChem
